Test results taken from PubChem BioAssay AID1376 (SRMLSC, 2008).
In all, about 220,000 compounds went through this assay and about 530 (0.24%) were called active. No stated cut-off is given here; in the data, active means inhibition above about 13%; inconclusive means no clear call, values can overlap the other calls; inactive means below that. For the sample, actives were picked, then their nearest neighbours and some compounds at random. Potency and affinity values are given separately.

Biological target: Bifunctional protein GlmU (Mycobacterium tuberculosis (strain ATCC 25618 / H37Rv)) (UniProt P9WMN3)
Experiment: inhibition of mycobacterial GlmU enzyme – biochemical, glucosamine-1-phosphate acetyltransferase (AID 1376);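 further: 0% = complete reaction with vehicle and 100% = reaction without substrate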
Conditions: M. tuberculosis GlmU acetyltransferase enzyme assay; hits give high values;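 tested at 30 µM in the primary screen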

Bifunctional protein GlmU (Mycobacterium tuberculosis (strain ATCC 25618 / H37Rv)), sequence (P9WMN3 whole entry, looked up): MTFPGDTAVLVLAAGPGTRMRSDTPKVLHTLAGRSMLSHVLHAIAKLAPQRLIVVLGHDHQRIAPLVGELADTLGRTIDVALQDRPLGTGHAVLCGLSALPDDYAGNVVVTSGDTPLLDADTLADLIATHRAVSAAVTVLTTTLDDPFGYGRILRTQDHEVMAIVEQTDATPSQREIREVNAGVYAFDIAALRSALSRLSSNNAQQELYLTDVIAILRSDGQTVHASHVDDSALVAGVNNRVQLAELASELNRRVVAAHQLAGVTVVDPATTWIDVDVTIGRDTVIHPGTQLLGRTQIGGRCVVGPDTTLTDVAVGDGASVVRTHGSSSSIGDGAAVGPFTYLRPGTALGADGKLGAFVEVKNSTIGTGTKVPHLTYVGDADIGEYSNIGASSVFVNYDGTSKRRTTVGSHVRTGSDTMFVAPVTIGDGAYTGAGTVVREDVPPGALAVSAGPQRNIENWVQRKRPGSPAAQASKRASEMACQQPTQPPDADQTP

Structure (SMILES) | inhibition
COc1ccc(C(=O)N2CCOCC2)cc1Br | -2.45% (inactive)
O=CC(Cl)P(=O)(N1CCOCC1)N1CCOCC1 (configuration not stated) | 5.15% (inactive)
Cc1ccc(NC(=O)Cc2sc(C)nc2-c2ccc(C)cc2)cc1 | -0.58% (inactive)
NC(=O)c1ccccc1NC(=O)Nc1cccc2ccccc12 | -1.2% (inactive)
CCC(C)C1NC(=S)N(C2CCCCC2)C1=O (configuration not stated) | 15.5% (active)
CCCNC(=O)c1nnsc1S(=O)(=O)c1ccc(Cl)cc1 | 10.7% (inactive)
CCN(CC)CCC(C)OC(c1ccccc1)c1ccccc1 (configuration not stated) | -5.59% (inactive)
CN(Cc1ccncc1)C1CC(=O)N(c2ccc(F)cc2)C1=O (configuration not stated) | 5.02% (inactive)
Cc1c(O)c2ccccc2oc1=O | 1.82% (inactive)
COCCn1cnnc1SCC(=O)Nc1cccc(S(=O)(=O)N2CCCCCC2)c1 | 1.58% (inactive)
FC(F)(F)c1cnc(NNC(=S)Nc2cccnc2)c(Cl)c1 | 2.72% (inactive)
CCN(CC)S(=O)(=O)c1ccc2nc(CCl)[nH]c2c1 | -0.14% (inactive)
CCc1ccc(Nc2nc3ccccc3c(=O)s2)cc1 | -0.12% (inactive)
COc1ccc(C(=O)Nc2nc3ccccc3s2)cc1OC | 1.41% (inactive)
CCCN1C(=O)c2cc(C(=O)Nc3ccccc3OC)ccc2C1Nc1ccccc1OC (configuration not stated) | -4.43% (inactive)
O=C(O)CCCN1C(=O)c2ccc(C(=O)c3cccc([N+](=O)[O-])c3)cc2C1=O | 2.64% (inactive)
Cc1ccc(C2=NC(=O)/C(=C/c3cc(O)c(O)c(Br)c3)S2)cc1 | 17.7% (active)
O=C(CSc1ccc(Cl)cc1)NN=C1CCCCCC1 | 0.28% (inactive)
CC(O)CCC(=O)NNC(=S)Nc1ccccc1 (configuration not stated) | 2.51% (inactive)
CC1(C)CC(=O)c2c(oc3cc(O)c(O)cc23)C1 | -1.56% (inactive)
CN(C)S(=O)(=O)c1cccc(NC(=O)NCCCl)c1 | 8% (inactive)

Structure (SMILES) | inhibition
Cc1cccc(NC(=O)CN2C(=O)N/C(=C\c3cccn3-c3cccc(C(=O)O)c3)C2=O)c1 | -2.01% (inactive)
COc1ccc(O)c(/C=N/Nc2nc3ccccc3[nH]2)c1 | 1.12% (inactive)
Cn1c(=O)c2c(nc(SCC(=O)c3ccccc3F)n2C)n(C)c1=O | 2.09% (inactive)
O=C(O)c1ccc2c(c1)C(=O)/C(=C\c1ccco1)C2=O | 17.2% (active)
CC(C)CCn1c(=O)c2ccccc2n2c(CN3CCCC3)nnc12 | -3.44% (inactive)
CCc1ccc(NS(=O)(=O)c2ccc3[nH]cc(C(=O)N(C)Cc4ccco4)c(=O)c3c2)cc1 | 1.75% (inactive)
O=C(O)c1cc(O)c2c(c1)C(=O)c1cccc(O)c1C2=O | 0.69% (inactive)
O=C(/C=C/NNC(=O)c1ccc(Br)cc1)c1ccccc1 | -0.31% (inactive)
COc1ccc(OC)c2c1C(=O)C(Cl)=C(Cl)C2=O | 15.7% (active)
CC(C)C1NC(=S)N(C2CCCCC2)C1=O (configuration not stated) | 1.15% (inactive)
O=c1sc(Nc2ccccc2)nc2ccccc12 | 4.04% (inactive)
O=C(/C=C/c1ccc(O)c(O)c1)OCCc1ccccc1 | -2.12% (inactive)
COC(=O)N/N=C(\C)c1ccc(OC(F)F)cc1OC(F)F | 6.36% (inactive)
CSc1ccccc1NC(=O)Nc1ccc(F)c(Cl)c1 | 15% (active)
COc1ccc(CCn2c3c(c(=O)[nH]c2=O)C(NC(=O)c2cccs2)(C(F)(F)F)C(=O)N3)cc1OC (configuration not stated) | 13.3% (active)
COCCNC(=O)C1c2ccccc2C(=O)N(CCOC)C1c1ccc(F)cc1 (configuration not stated) | 1.96% (inactive)
COc1ccc(/C=N/NC(=O)c2ccc(Cl)c(S(N)(=O)=O)c2)cc1OCC(N)=O | 2.57% (inactive)
Cc1ccc(/C=N/Nc2ccc(C(=O)O)cc2)o1 | 0.55% (inactive)
O=C(/C=C/NNC(=O)c1ccccc1)c1ccc(Br)cc1 | -1.06% (inactive)
Cc1ccc(N2C(=O)CSCC2=O)cc1 | -0.48% (inactive)
CCc1ccc(C(=O)CN2CCSC2=N)cc1 | -4.03% (inactive)

Structure (SMILES) | inhibition
Nc1cc2nc3ccccc3nc2cc1N | 1.38% (inactive)
O=[N+]([O-])c1cc(CN(CCO)CCO)ccc1O | 1.38% (inactive)
CC(C)(C)C(=O)n1nc(-c2ccccc2)oc1=O | -3.45% (inactive)
CC(=O)c1cc(F)c(N2CCN(C(=O)COc3ccccc3F)CC2)cc1C | 1.65% (inactive)
Cc1ccc(CCNC(=O)CN(C)S(=O)(=O)c2ccc3c(c2)c(=O)n(C)c(=O)n3C)cc1 | 2.34% (inactive)
O=[N+]([O-])c1ccc2[nH]nc(-c3ccccc3)c2c1 | 4.82% (inactive)
O=C(OCC(=O)N1CCN(C(=O)c2ccco2)CC1)c1cn(-c2ccccc2)nc1-c1ccccc1 | 9.88% (inactive)
CC(C)S(=O)(=O)c1nsc2nc(=O)c(/C=C3\C=Nc4ccccc43)c(N)n12 | 14.9% (active)
O=C(CCn1c(=O)[nH]c2ccccc2c1=O)N1CC=C(c2ccccc2)CC1 | 1.07% (inactive)
Cc1cc(C)n2nc(C(=O)NCCc3ccccc3)nc2n1 | 14.6% (active)
CCN1C(=O)/C(=C\c2ccc([N+](=O)[O-])s2)C(=O)NC1=S | 92.2% (active)
COc1cc(/C=C(\C#N)c2nc3ccccc3s2)cc([N+](=O)[O-])c1O | 6.33% (inactive)
S=c1[nH]nc(-c2ccccc2)n1/N=C/C=C/c1ccco1 | 6.1% (inactive)
O=C(O)c1ccc2c3c(cccc13)C(=O)N(c1ccccc1)C2=O | 5.53% (inactive)
Cc1ccc([N+](=O)[O-])cc1N=Nc1c(-c2ccc([N+](=O)[O-])cc2)[nH]n(C(N)=S)c1=O | 0.14% (inactive)
Cc1ccc(OCC(=O)c2c(O)c3ccccc3oc2=O)cc1C | 0.96% (inactive)
COc1ccc(NC(=O)N2CCCC2C(=O)NCc2ccc(C)cc2)cc1 (configuration not stated) | 1.15% (inactive)
O=c1cc(O)c2c(=O)n(-c3ccccc3)c3c(c2o1)CCCCC3 | 13% (active)
O=C(COC(=O)c1c[nH]c(=O)[nH]c1=O)Nc1ccccc1 | -4.87% (inactive)
CCn1cc(/C=C2/SC(=S)NC2=O)c(C)n1 | 13.2% (active)
